# According to PubChem BioAssay AID1745856 (National Center for Advancing Translational Sciences (NCATS), 2022):
# Out of some 120,000 compounds screened, about 270 (0.23%) were called active. Another 5% or so got no clear call; they are omitted. The sample holds actives, similar compounds and a random draw of the others, so the mix is not that of the screen. A number with no mark means an inactive call. The call rests on the fitted dose curve.
# Test: Primary qHTS Assay for Foot and Mouth Disease Virus Antivirals against NCGC Sytravon and CBC Compound Libraries: Firefly Luciferase Signal; further: nearly all actives have a fitted effect of over 60% in size
# Settings: FMDV antiviral cell assay; series mostly up to 57.5 µM; activity change, negative = inhibition: at the top concentration
# On the % scale 0 is the no-effect control and ±100 the full control effect; potency means the concentration at half of the fitted maximal effect.
SMILES,Potency,"activity change, negative = inhibition"
O=C(NCc1ccccn1)C1c2ccccc2C(=O)N(C2CCCC2)C12CCCC2 (stereo not drawn),,0.974%
Cc1c(Cl)cccc1NC(=O)Cn1cc(C(=O)c2cccs2)c2ccccc21,7.08 µM (active),
COCCN(CCOC)C(=O)Cc1n[nH]c(=O)c2ccccc12,,2.66%
Cn1c(=O)[nH]c(=O)c2c1nc(NC1CCCCC1)n2CCCc1ccccc1,,-4.08%
CCC(=O)Nc1ccc(C)cc1-c1nnc(SCC(=O)Nc2cc(Cl)ccc2Cl)[nH]c1=O,,-0.529%
CCOc1ccc(OCC(=O)NCCc2c[nH]c3ccccc23)cc1,,19.4%
CCCCN(CCCNC(=O)c1cc(Nc2ccccc2OC)nc2ccccc12)c1ccccc1,,-0.272%
O=C(O)c1c(F)c(F)c(F)c(F)c1-c1ccccc1,,-7.11%
CC(=O)N1CCN(c2c([N+](=O)[O-])cnc3ccc(Br)cc23)CC1,,-9.98%
COc1ccc(NC(C)=O)cc1S(=O)(=O)NC(c1ccc(F)cc1)c1cccs1 (stereo not drawn),,-11.3%
Cc1ccc(C)c(COC(=O)c2ccc3c(c2)NC(=O)CS3)c1,,9.18%
COc1ccc2c(c1OC)C(=O)OC2Nc1nc(-c2ccccc2)cs1 (stereo not drawn),28.2 µM (active),
CCCOc1ccc(NC(=O)COc2cccc(C)c2C)c2cccnc12,,-12.1%
COc1ccc(/C=C2\CCc3ccccc3C2=O)cc1Br,,203%
O=C(CSc1n[nH]c(-c2cc(Cl)ccc2Cl)n1)N1CCCC1,,14.1%
O=c1[nH]c(=O)n(CCc2ccccc2)c2nccc(-c3ccc(Cl)cc3)c12,,-0.9%
CCc1ccc(Nc2nc3ccccc3nc2NS(=O)(=O)c2ccc(F)cc2)cc1,,4.14%
CNC(=O)NC(=O)CN1CCCC(c2nc3ccccc3o2)C1 (stereo not drawn),,-2.97%
Cc1ccc(-c2csc3c2NC(=O)CC3c2ccc(C)cc2)cc1 (stereo not drawn),,7.72%
Cc1cccc(C)c1NC(=O)CN(C)CC(=O)NC(=O)NCc1ccccc1,,-5.49%
CC1CCCCN1C(=O)CSc1nc2ccccc2n1CCC#N (stereo not drawn),,4.75%
CCN1CCCC1CNC(=O)c1cccc2c(=O)c(C)c(-c3ccccc3)oc12 (stereo not drawn),,-14.1%
Cn1ccnc1C(NC(=O)Cc1ccsc1)c1ccccc1F (stereo not drawn),,-5.78%
CCCCC(CC)CNC(=O)CCCCn1c(=O)[nH]c2ccsc2c1=O (stereo not drawn),,-10.5%
CCCNC(=O)NCc1nc(-c2ccc(OC)cc2)oc1C,,79.5%
COc1ccc2c(C)c(CC(=O)Nc3nnc(C(C)C)s3)c(=O)oc2c1OC,,14.8%

SMILES,Potency,"activity change, negative = inhibition"
COc1ccc(-c2cc(C(F)(F)F)nc(S(=O)(=O)CCC(=O)NCc3ccccc3)n2)cc1,,17.2%
CC(=O)Nc1ccc(C(=O)COc2ncnc3sccc23)cc1,,18.7%
CC(Sc1nc2ccccc2n1C)C(=O)NCc1ccc2c(c1)OCO2 (stereo not drawn),,13%
O=S(=O)(c1ccc(Sc2nnnn2C2CCCC2)nc1)N1CCOCC1,,-10.7%
O=C(NCc1ccc(F)cc1)c1cc(S(=O)(=O)C2CCS(=O)(=O)C2)ccc1F (stereo not drawn),,17.7%
CC1CCC(NC(=O)c2ccccc2SCC#N)CC1 (stereo not drawn),,0%
CC1CCN(C(=O)c2cccnc2-c2nc3ccccc3s2)CC1,,-0.889%
Cc1ccc(NC(=O)C(Sc2ccccc2)c2ccccc2)cc1C (stereo not drawn),,52.1%
COc1ccc(CN(C(=O)COc2ccc(C)cc2)c2ccccn2)cc1OC,,89.2%
COc1ccc(NC(=O)CSCc2cc(=O)n3cc(C)ccc3n2)cc1Cl,,-10.7%
CC(C)C(C#CC(O)(c1ccccc1)c1ccccc1)N(C)C (stereo not drawn),,0.778%
Cc1cc(-c2ccc(C)c(S(=O)(=O)N3c4ccccc4CC3C)c2)on1 (stereo not drawn),14.1 µM (active),
CCCc1cc(=O)oc2cc(OCC(=O)NCc3ccc(S(N)(=O)=O)cc3)ccc12,,0.254%
O=C(CSc1nc2ncccc2c(=O)n1-c1ccccc1)NC(=O)NC1CC1,,-8.22%
CCCCCNC(=O)CCc1c[nH]c2ccccc12,,1.13%
COc1cccc(CNC(=O)COC(=O)c2c(F)cccc2F)c1,,18.7%
CCN(C(=O)CSc1nc(-c2ccccc2Cl)nc2cc(=O)[nH]n12)c1ccccc1,,42.8%
Cc1nc2ccc(C)c(C)c2s1,,1.16%
Cc1cccc(C)c1Nc1nc(-c2ccccc2)cs1,,164%
COC(=O)c1ccc(S(=O)(=O)Nc2cccc(C(=O)OC)c2)cc1,,6.65%
Cc1ccc(NC(=O)c2cccc(CS(C)=O)c2)c(C)c1 (stereo not drawn),,0%
CCOc1ccccc1OCC(=O)Nc1cccc2ncccc12,8.91 µM (active),
CC1CCN(S(=O)(=O)N(C)Cc2ccc3c(c2)OCCO3)CC1,,-4.77%
O=C(Cc1ccccc1)Nc1ccc2oc(-c3ccc(F)cc3)nc2c1,,108%
O=C(NCc1cccnc1)C(F)(F)C(F)(F)C(F)(F)F,,-6.42%
Fc1ccc(N=Cc2cccc(Oc3ccccc3)c2)c(F)c1F,,8.8%

SMILES,Potency,"activity change, negative = inhibition"
Cc1cc(SCC(=O)NC(=O)NCC(C)C)nc2ccccc12,,18.6%
CCOc1cc(-c2nnc(SCC(=O)NC3CCCCC3)nc2-c2ccc(OC)c(OCC)c2)ccc1OC,,-17.6%
CC(C)(C)c1ccc(-c2nnc(-c3ccc(Br)o3)o2)cc1,,227%
COc1ccc(C=O)cc1OCc1c(F)cccc1Cl,,7.96%
Cc1ccc(-c2noc(-c3occc3Br)n2)cc1,,193%
O=C(NC1CC1)C(Sc1c(Cl)cccc1Cl)c1ccccc1 (stereo not drawn),,21.7%
O=C(CCc1nc2ccccc2s1)NC1CCCCCC1,,115%
Cc1ccc(-c2nc(CC(=O)NCc3ccc(Cl)cc3)cs2)o1,,11%
COc1cc(NC(=O)C2CCCN2C(=O)C23CC4CC(CC(C4)C2)C3)c(OC)cc1Cl (stereo not drawn),,-13.5%
CCN(CC)C(=O)Oc1ccc2c(C)c(-c3ccccc3)c(=O)oc2c1,,0%
COc1ccc(C(=O)COC(=O)Cc2c(Cl)cccc2Cl)c(OC)c1,,11.5%
CCn1c(=O)c2sccc2n(CC(=O)N2CCOc3ccc(C)cc32)c1=O,,-4.07%
CCC(C)n1cc(/C=C2\NC(=O)N(CC)C2=O)c2ccccc21 (stereo not drawn),,-13.7%
CCCCCNC(=O)N(C)Cc1ccc(C(=O)OC)cc1,,21%
CCCCN(C)C(=O)C1CCC(Cn2c(=O)c3sccc3n(Cc3ccccc3)c2=O)CC1 (stereo not drawn),,-8.18%
O=C(c1cccs1)c1cn(CCOc2ccc(Cl)cc2)c2ccccc12,,4.11%
Cc1nc2cc(NC(C)C(=O)Nc3ccccc3F)ccc2o1 (stereo not drawn),,84.5%
CCS(=O)(=O)N1CCc2cc(C(=O)CSc3ccc(Cl)cc3)ccc21,,-47.5%
O=C(CN1CCN(CC(=O)Nc2ccccc2C(=O)c2ccccc2)CC1)Nc1cccc(F)c1,,-12%
O=C(CC12CC3CC(CC(C3)C1)C2)OCC(=O)c1ccc2c(c1)OCO2,,0%
COc1ccccc1Oc1coc2cc(OCc3ccc(Cl)cc3)ccc2c1=O,,21.1%
C[C@H](NC(=O)C(c1ccccc1)c1ccccc1)C(=O)O,,12.3%
Cc1ccc(NC(=O)COC(=O)c2ccc(C3Nc4ccccc4S(=O)(=O)N3)cc2)cc1 (stereo not drawn),,2.63%
CCOC(=O)CSCc1cccc(Cl)c1,,13.3%
O=C(c1ccn(COc2ccccc2)n1)N1CCN(Cc2ccc(Cl)c(Cl)c2)CC1,,-20.2%
Cc1ccccc1C(C)N (stereo not drawn),,-5.82%
